Data: PubChem BioAssay (Tox21)
Records with an inconclusive call do not appear. A call without a number means that no potency is given here. Values without a mark were called inactive. The source made the active and inactive calls. Unless noted, the call rests on the fitted dose curve; in most records, active means well fitted curve in the direction sought with a large enough effect in the repeat runs; inconclusive means weak or mixed curves; inactive means no such curve, though single readings can be large; an effect the other way counts as inactive or inconclusive.

How the values were obtained:
[1] = qHTS assay to identify small molecule agonists of the peroxisome proliferator-activated receptor delta (PPARd) signaling pathway - cell viability counter screen (AID 743211); further: nearly all actives have a fitted effect of over 55% in size; further: potency means the concentration at half of the fitted maximal effect
Procedure, shortened: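 qHTS cell viability: PPARd-bla HEK293H; 17 h cpd, 37C; CellTiter-Glo, luminescence at 30 min RT.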

[2] = target: Peroxisome proliferator-activated receptor delta (Homo sapiens) (UniProt Q03181); assay: qHTS assay to identify small molecule agonists of the peroxisome proliferator-activated receptor delta (PPARd) signaling pathway (AID 743212; calls by dose curve)
Procedure, shortened: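 GeneBLAzer UAS-bla HEK293H cells carrying a PPARδ construct were exposed to compounds at 37 °C. Beta-lactamase activity was read by FRET fluorescence after 2 h at room temperature with LiveBLAzer B/G substrate.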

[3] = qHTS assay to identify small molecule antagonists of the peroxisome proliferator-activated receptor delta (PPARd) signaling pathway - cell viability counter screen (AID 743213); further: nearly all actives have a fitted effect of over 50% in size; further: potency means the concentration at half of the fitted maximal effect
Procedure, shortened: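 In this counter screen, HEK293H cells carrying a UAS-beta-lactamase reporter are co-treated with test compounds and 300 nM L165041 (final) for 17 h at 37 C; cell viability is quantified by CellTiter-Glo luminescence.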

[4] = target: Peroxisome proliferator-activated receptor delta (Homo sapiens) (UniProt Q03181); assay: qHTS assay to identify small molecule antagonists of the peroxisome proliferator-activated receptor delta (PPARd) signaling pathway (AID 743215; active means well fitted inhibition curve with a large enough effect in the signal ratio in the repeat runs, not every such curve was filed as active; the % refers to the signal ratio;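 further: cells stimulated with agonist L165041 at 300 nM final during compound exposure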; further: potency means the concentration at half of the fitted maximal effect)
Procedure, shortened: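 Inhibition of L165041-driven (300 nM final) PPARd signaling is scored in HEK293H UAS-bla cells. Exposure lasts 17 h at 37 C; beta-lactamase activity is then read by FRET substrate fluorescence after 2 h at room temperature.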

[5] = target: Bile acid receptor (Homo sapiens) (UniProt Q96RI1); assay: qHTS assay to identify small molecule antagonists of the farnesoid-X-receptor (FXR) signaling pathway (AID 743217; active means well fitted inhibition curve with a large enough effect in the signal ratio in the repeat runs, not every such curve was filed as active; the % refers to the signal ratio; further: potency means the concentration at half of the fitted maximal effect)
Procedure, shortened: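 Antagonist mode against 50 uM (final) chenodeoxycholic acid stimulation in FXR-bla HEK 293T cells, 16 h at 37 °C. Inhibition detected as reduced beta-lactamase activity via LiveBLAzer B/G FRET fluorescence after 2 h at room temperature.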

[6] = target: Bile acid receptor (Homo sapiens) (UniProt Q96RI1); assay: qHTS assay to identify small molecule agonists of the farnesoid-X-receptor (FXR) signaling pathway (AID 743220; active means well fitted activation curve with a large enough effect in the signal ratio in the repeat runs, not every such curve was filed as active; the % refers to the signal ratio)
Procedure, shortened: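 Beta-lactamase reporter under UAS control in GeneBLAzer FXR HEK 293T cells (5000/well) measured with LiveBLAzer FRET substrate after 2 h at room temperature. Compound exposure lasted 16 h at 37C.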

[7] = qHTS assay to identify small molecule antagonists of the farnesoid-X-receptor (FXR) signaling pathway - cell viability counter screen (AID 743221; active means well fitted cell-killing curve with a large enough effect in the repeat runs, not every such curve was filed as active; further: nearly all actives have a fitted effect of over 50% in size)
Procedure, shortened: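 After a 5 h settling period, FXR-bla HEK 293T cells receive compound and chenodeoxycholic acid (50 uM final) and incubate 16 h at 37 C; CellTiter-Glo luminescence, read after 30 min at room temperature, reports cell viability.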

[8] = target: Vitamin D3 receptor (Homo sapiens) (UniProt P11473); assay: qHTS assay to identify small molecule agonists of the vitamin D receptor (VDR) signaling pathway (AID 743222; calls by dose curve)
Procedure, shortened: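 Quantitative HTS agonist-mode screen: compounds in DMSO were pin-transferred onto VDR-bla cells and incubated 16 h at 37C, 5% CO2. Reporter activity was detected with LiveBLAzer B/G FRET substrate after 2 h at room temperature.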

[9] = qHTS assay to identify small molecule agonists of the farnesoid-X-receptor (FXR) signaling pathway - cell viability counter screen (AID 743218); further: nearly all actives have a fitted effect of over 45% in size; further: potency means the concentration at half of the fitted maximal effect
Procedure, shortened: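 Cytotoxicity counter-screen run in parallel, same wells: FXR-UAS-bla HEK 293T cells dosed 16 h at 37 C, viability read by CellTiter-Glo luminescence after 30 min at room temperature.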

[10] = target: Vitamin D3 receptor (Homo sapiens) (UniProt P11473); assay: qHTS assay to identify small molecule antagonists of the vitamin D receptor (VDR) signaling pathway (AID 743223; active means well fitted inhibition curve with a large enough effect in the signal ratio in the repeat runs, not every such curve was filed as active; the % refers to the signal ratio)
Procedure, shortened: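 Reporter line VDR-bla; stimulus 1alpha,25-(OH)2 vitamin D3, 3 nM final; compound co-addition, 16 h 37C/5% CO2; LiveBLAzer B/G substrate 2 h RT; fluorescence intensity.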

Chain of Vitamin D3 receptor (Homo sapiens) (P11473 whole entry, looked up): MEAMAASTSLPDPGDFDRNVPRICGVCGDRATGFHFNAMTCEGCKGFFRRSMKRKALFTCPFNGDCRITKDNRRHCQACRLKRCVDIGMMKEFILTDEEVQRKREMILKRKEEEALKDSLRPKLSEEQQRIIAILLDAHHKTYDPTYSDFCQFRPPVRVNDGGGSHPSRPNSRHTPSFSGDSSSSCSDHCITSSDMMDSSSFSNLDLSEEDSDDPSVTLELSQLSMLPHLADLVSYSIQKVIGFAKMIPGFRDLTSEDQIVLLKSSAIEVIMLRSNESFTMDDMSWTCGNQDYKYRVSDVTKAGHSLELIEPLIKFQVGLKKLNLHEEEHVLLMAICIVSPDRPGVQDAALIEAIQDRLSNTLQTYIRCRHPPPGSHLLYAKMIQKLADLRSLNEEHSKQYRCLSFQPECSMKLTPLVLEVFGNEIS
Chain of Bile acid receptor (Homo sapiens) (Q96RI1 whole entry, looked up): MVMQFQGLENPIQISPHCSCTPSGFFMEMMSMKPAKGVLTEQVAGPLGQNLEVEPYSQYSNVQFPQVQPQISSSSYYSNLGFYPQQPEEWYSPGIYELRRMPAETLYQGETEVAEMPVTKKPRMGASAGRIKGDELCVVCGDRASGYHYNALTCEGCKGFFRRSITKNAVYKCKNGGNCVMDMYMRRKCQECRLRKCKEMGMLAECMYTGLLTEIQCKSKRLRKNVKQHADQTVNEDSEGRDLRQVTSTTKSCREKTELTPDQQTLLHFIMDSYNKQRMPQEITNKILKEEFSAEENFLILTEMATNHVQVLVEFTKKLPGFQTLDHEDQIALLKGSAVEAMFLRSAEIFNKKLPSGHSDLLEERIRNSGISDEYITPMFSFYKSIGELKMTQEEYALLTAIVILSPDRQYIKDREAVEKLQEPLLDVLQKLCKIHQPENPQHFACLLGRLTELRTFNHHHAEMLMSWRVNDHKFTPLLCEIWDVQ
Chain of Peroxisome proliferator-activated receptor delta (Homo sapiens) (Q03181 whole entry, looked up): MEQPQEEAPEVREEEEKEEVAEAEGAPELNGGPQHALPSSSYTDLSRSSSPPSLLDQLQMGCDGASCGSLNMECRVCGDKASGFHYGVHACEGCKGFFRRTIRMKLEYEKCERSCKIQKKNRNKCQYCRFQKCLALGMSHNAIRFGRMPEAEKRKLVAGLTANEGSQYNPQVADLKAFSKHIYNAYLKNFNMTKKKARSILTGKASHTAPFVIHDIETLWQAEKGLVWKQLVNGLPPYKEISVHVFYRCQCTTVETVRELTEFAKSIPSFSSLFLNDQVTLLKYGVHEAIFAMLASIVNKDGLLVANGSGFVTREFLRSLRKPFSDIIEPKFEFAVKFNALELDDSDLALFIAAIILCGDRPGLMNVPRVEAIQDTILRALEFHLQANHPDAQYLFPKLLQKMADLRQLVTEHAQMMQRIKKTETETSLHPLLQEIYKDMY

SMILES	Potency [1]	Potency [2]	Potency [3]	Potency [4]	Potency [5]	Potency [6]	Potency [7]	Potency [8]	Potency [9]	Potency [10]
CCCCC/C=C\C/C=C\CCCCCCCC(=O)O	inactive	inactive	inactive	inactive	inactive	inactive	inactive	inactive	–	–
CC(C)CCOC(=O)/C=C/c1ccccc1	inactive	inactive	inactive	inactive	inactive	inactive	inactive	inactive	inactive	–
CCCCCCCCCCCCOC(=O)c1ccc(O)cc1	34.9 µM (active)	inactive	inactive	inactive	44 µM (active)	–	–	inactive	49.3 µM (active)	inactive
Nc1nc(N)nc(-c2cc(Cl)ccc2Cl)n1	inactive	inactive	inactive	inactive	inactive	inactive	inactive	–	inactive	–
O=C1CCCCCCCCCCCCCCCO1	inactive	inactive	inactive	inactive	inactive	inactive	inactive	–	–	–
Cc1cccc(C(=O)O)c1O	inactive	inactive	inactive	inactive	inactive	inactive	inactive	inactive	–	inactive
CCCCOC(=O)CC	inactive	inactive	inactive	inactive	inactive	inactive	inactive	inactive	inactive	inactive
C=Cc1ccccc1C=C	inactive	inactive	inactive	inactive	inactive	inactive	inactive	inactive	inactive	inactive
S=c1nccc[nH]1	inactive	inactive	inactive	inactive	inactive	inactive	inactive	–	inactive	–
CC1(C)[C@@H](O)CC[C@]2(C)[C@H]3C(=O)C=C4[C@@H]5C[C@@](C)(C(=O)O)CC[C@]5(C)CC[C@@]4(C)[C@]3(C)CC[C@@H]12	38.5 µM (active)	–	–	–	–	–	–	–	–	–
CCOC(=O)NNc1ccc(N(CC)CC(C)O)nn1 (stereo unspecified)	inactive	inactive	inactive	inactive	inactive	inactive	inactive	–	–	inactive
CCCCCc1ccc(Cl)cc1	inactive	inactive	inactive	inactive	inactive	inactive	inactive	inactive	–	–
Cc1ccc(C(=O)O)cc1	inactive	inactive	inactive	inactive	inactive	inactive	inactive	–	inactive	–
CCc1ccc(Br)cc1	inactive	inactive	inactive	inactive	inactive	inactive	inactive	inactive	–	inactive
C#Cc1ccc(-c2ccccc2F)cc1	inactive	inactive	inactive	inactive	inactive	inactive	–	–	–	–
C/C=C/C=C/COC(=O)C(C)C	inactive	inactive	inactive	inactive	inactive	–	inactive	inactive	inactive	inactive
CCCCC(CC)COC(=O)CCCCC(=O)OCc1ccccc1 (stereo unspecified)	inactive	inactive	inactive	inactive	inactive	inactive	–	inactive	inactive	inactive
O=C(O)Cc1ccccc1Nc1c(Cl)cccc1Cl	inactive	inactive	inactive	inactive	inactive	inactive	inactive	inactive	inactive	–
O=C(/C=C/c1ccccc1)OC/C=C/c1ccccc1	inactive	inactive	inactive	inactive	inactive	inactive	inactive	inactive	–	inactive
CC(C)Cn1cnc2c(N)nc3ccccc3c21	inactive	inactive	inactive	inactive	inactive	inactive	–	inactive	inactive	inactive
CCN(CC)C(=O)c1cc(S(=O)(=O)Cc2ccccc2)c(N2CCC(c3ccccc3)CC2)cc1N(CC)CCN(C)C	21.6 µM (active)	inactive	6.84 µM (active)	17.2 µM (active)	inactive	inactive	–	inactive	–	–
COC(=O)c1ccccc1C	inactive	inactive	inactive	inactive	inactive	inactive	inactive	–	inactive	–
Clc1nnc(Cl)c2ccccc12	inactive	inactive	inactive	inactive	–	–	inactive	inactive	inactive	inactive
COC(C)=O	inactive	inactive	inactive	inactive	inactive	inactive	inactive	–	inactive	–
Cc1cc(-n2nc3ccc(Cl)cc3n2)c(O)c(C(C)(C)C)c1	inactive	inactive	inactive	inactive	inactive	–	inactive	inactive	–	inactive
CCOc1ccc2ccccc2c1C(=O)N[C@@H]1C(=O)N2[C@@H]1SC(C)(C)[C@@H]2C(=O)O	inactive	inactive	inactive	inactive	–	inactive	inactive	inactive	inactive	inactive

SMILES	Potency [1]	Potency [2]	Potency [3]	Potency [4]	Potency [5]	Potency [6]	Potency [7]	Potency [8]	Potency [9]	Potency [10]
[Cl][Pt-2]([Cl])([Cl])[Cl]	inactive	inactive	inactive	inactive	inactive	inactive	inactive	inactive	inactive	inactive
CCCCCCCCCCCC(=O)OCC(C)OC(=O)CCCCC(=O)O (stereo unspecified)	inactive	inactive	inactive	inactive	–	–	inactive	inactive	inactive	–
C[Si](Cl)(c1ccccc1)c1ccccc1	inactive	inactive	inactive	inactive	inactive	inactive	inactive	inactive	inactive	inactive
COC(=O)Nc1nc2ccc(C(=O)c3ccccc3)cc2[nH]1	inactive	inactive	inactive	inactive	1.06 µM (active)	inactive	inactive	inactive	–	–
CN(C)Cc1ccccc1O	inactive	inactive	inactive	inactive	inactive	inactive	inactive	inactive	inactive	inactive
CCCCNS(=O)(=O)c1ccc(C)cc1	inactive	inactive	inactive	inactive	–	–	–	–	inactive	–
CC(C)CCCCCOC(=O)CCS	inactive	inactive	inactive	inactive	–	–	inactive	inactive	inactive	inactive
[Cu+]	inactive	inactive	inactive	inactive	–	–	–	–	inactive	–
Nc1nc2c(ncn2COCCO)c(=O)[nH]1	inactive	inactive	inactive	inactive	inactive	inactive	–	–	inactive	–
COC(=O)c1ccccc1OC	inactive	inactive	inactive	inactive	inactive	inactive	inactive	–	inactive	–
COc1cc(S(=O)(=O)O)c(C)cc1N=Nc1c(O)ccc2cc(S(=O)(=O)O)ccc12	inactive	inactive	inactive	inactive	inactive	inactive	inactive	inactive	inactive	inactive
CCCCCCOC(=O)C(C)CC (stereo unspecified)	inactive	inactive	inactive	inactive	inactive	inactive	inactive	–	inactive	–
ClCCl	inactive	inactive	inactive	inactive	–	–	–	inactive	–	–
CC(C)(C)NSc1nc2ccccc2s1	inactive	inactive	inactive	inactive	–	–	–	inactive	–	–
C[C@@H](O)[C@H](N)C(=O)O	inactive	inactive	inactive	–	inactive	inactive	inactive	–	inactive	–
Cc1cc(C(C)(C)C)cc(C)c1CC1=NCCN1	inactive	inactive	inactive	–	inactive	inactive	inactive	–	inactive	–
CC1(C)CCC[C@]2(C)[C@H]3CC(=O)O[C@]3(C)CC[C@@H]12	inactive	inactive	inactive	inactive	–	inactive	inactive	–	–	–
Cc1c(C)c2c(c(C)c1OC(=O)c1cccnc1)CC[C@@](C)(CCC[C@H](C)CCC[C@H](C)CCCC(C)C)O2	inactive	inactive	inactive	inactive	–	–	inactive	inactive	inactive	inactive
CCC(=O)C(=O)CC	inactive	inactive	inactive	inactive	–	–	inactive	inactive	inactive	inactive
CCCCOC(=O)CO	inactive	inactive	inactive	inactive	–	–	inactive	inactive	inactive	inactive
CC/C=C\CCCCCO	inactive	inactive	inactive	inactive	–	–	–	inactive	inactive	inactive
CC(C)OC(=O)C(O)(CC(=O)O)CC(=O)O	inactive	inactive	inactive	–	inactive	inactive	–	inactive	inactive	inactive
O=C(O)c1cc(=O)c2ccccc2o1	inactive	inactive	inactive	inactive	–	–	inactive	inactive	inactive	inactive
Nc1ccc(C(=O)O)c(O)c1	inactive	inactive	inactive	–	inactive	inactive	inactive	inactive	inactive	inactive
CCN1C(=O)c2ccccc2C1Nc1ccc(OCCN2CCCCC2)cc1 (stereo unspecified)	inactive	inactive	inactive	–	inactive	inactive	inactive	inactive	inactive	inactive
